Measured values taken from PubChem BioAssay (NCI).
This is part of a sample that, as a whole, favours compounds with a hit. Of some 83,000 tested, about 20% had one in any assay.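 Note: values are percent growth. 100 is the growth of untreated cells, values between 100 and 0 indicate rising inhibition; between -100 and 0 indicates cell death.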 Calls of active or inactive are those of the source. How the source made its calls: active means growth percent below 10; inactive means the rest.

Test system: HL-60(TB) leukemia
Experiment: NCI-60 one-dose screen, 48 h (100 = growth as untreated, 0 = no growth, -100 = all killed)
Conditions: 10 µM unless noted

| Structure (SMILES) | growth |
| --- | --- |
| C[C@H](Oc1cc(-c2cnn(C3CCNCC3)c2)cnc1N)c1c(Cl)ccc(F)c1Cl | 58.3% (inactive) |
| CN1CCC2(CC1)NC(=O)c1c(c3ccc(Cl)c(Cl)c3n1C)C2C#N (stereo unspecified) | 70.8% (inactive) |
| CC(=O)Nc1cc(F)cc(C(F)(F)F)c1Cl | 100% (inactive) |
| Cn1cc(C2=C(c3cccc4ccccc34)C(=O)NC2=O)c2cc(Br)ccc21 | 107% (inactive) |
| C#CCOC(=O)C(N)CS (stereo unspecified) | 120% (inactive) |
| COc1ccc2nc3cc(Cl)ccc3c(N3CCN(c4nccc(NCc5ccccc5)n4)CC3)c2c1 | 61.7% (inactive) |
| CSc1nc(-c2cccs2)c2c(N)[nH]nc2n1 | 85.3% (inactive) |
| COC(=O)c1c2c(c(C)[n+]([O-])c1C)C(=O)C(NCc1cccc(Cl)c1)=CC2=O | -56.1% (active) |
| O=[N+]([O-])c1ccc2c(c1)S(=O)c1cc([N+](=O)[O-])ccc1N2 | 109% (inactive) |
| O=C1c2cccc3c(-c4ccc5c(c4)ncn5C4CCCCC4)ccc(c23)C(=O)N1c1nc2ccccc2s1 | 76% (inactive) |
| O=S(=O)(NCCCNc1nccc(-n2ccc3cccnc32)n1)c1ccc(Br)cc1 | 110% (inactive) |
| COc1ccc(-c2nc3sccn3c2-c2ccnc(NCCCNS(=O)(=O)c3ccc(F)cc3)n2)cc1 | -3.74% (active) |
| COc1ccc(C(=O)c2sc3nc4c(c(C(F)(F)F)c3c2N)CN(C(C)=O)CC4)cc1OC | 98.7% (inactive) |
| Cn1nc(N)c2cc([C@@H]3Nc4ccc5[nH]ncc5c4[C@H]4C5CCC(C5)[C@@H]34)ccc21 (stereo partly specified) | -16.6% (active) |
| CCN(CC)CCCC(C)Nc1c2ccc(Cl)cc2nc2cc(OC)c(OC)cc12 (stereo unspecified) | 6.67% (active) |
| O=C(Cn1c2ccccc2c2ccncc21)N/N=C/c1cc(O)c(O)c(O)c1 | 85.1% (inactive) |
| CC(C)CCSc1nc(-c2ccc(F)cc2)c(C#N)c(N2CCN(C)CC2)n1 | 73.8% (inactive) |
| CN(C)c1ccc2c(N(C)C)cc(N(C)C)nc2c1 | 92.1% (inactive) |
| NCCCN | 98.8% (inactive) |
| O=C(Nc1ccncc1)C(=O)c1cn(S(=O)(=O)c2ccc(Oc3ccccc3)cc2)c2ccccc12 | 70.5% (inactive) |
| COc1cc(-c2nc(N)n(CC(=O)Nc3ccc(/C(C)=N\O)cc3)n2)cc(OC)c1OC | 91.6% (inactive) |
| N#Cc1ccc(C(F)(F)F)nc1N1CCC(C(=O)Nc2ccc(Cl)cc2)CC1 | 70% (inactive) |
| CC1=CC2C(C(O)CC3(C)C2CC(C)C32OCOC23COCO3)C2(C)C/C(=C/O)C(=O)C=C12 (stereo unspecified) | -12.3% (active) |

| Structure (SMILES) | growth |
| --- | --- |
| Cc1ccc(S(=O)(=O)c2ccc3[nH]c(=O)[nH]c(=O)c3c2)cc1 | 89.3% (inactive) |
| N#Cc1c(-c2ccccc2)nc2c(c(-c3ccc(Cl)cc3)nn2-c2ccccc2)c1-c1ccc([N+](=O)[O-])cc1 | 103% (inactive) |
| O=C(NCCNc1nccc(-c2c(-c3cccc(O)c3)nc3sccn23)n1)c1ccccc1 | 93.3% (inactive) |
| N/C(=N\c1nc2ccccc2[nH]1)NC(=O)Cc1cccc2ccccc12 | 82.4% (inactive) |
| Cc1cc2nc3c4ccccc4n(CCN(C)C)c3nc2cc1C | 8.35% (active) |
| Cc1cc(C)c(-c2c(O)c(Br)c(-c3c(C)cc(C)c(Br)c3C)c(O)c2Br)c(C)c1Br | 27.3% (inactive) |
| C/C(=N\Nc1cccc(Cl)n1)c1ccccn1 | -9.92% (active) |
| CC1CN(S(=O)(=O)c2oc(-c3ccc(Cl)cc3)nc2C#N)CC(C)O1 (stereo unspecified) | 23.4% (inactive) |
| CNC(=S)NC(C)(C)C | 92.6% (inactive) |
| Cn1c2c(c3ccc(-c4ccn[nH]4)cc3c1=O)C(=O)c1ccccc1-2 | -17.7% (active) |
| Cc1ccc(CNc2c3ccccc3nc3ccccc23)cc1 | 25.5% (inactive) |
| CN(C)C(=S)N(C)C | 86.6% (inactive) |
| CCOCCNc1ccc(S(=O)(=O)c2ccc(N)cc2)cc1N | 107% (inactive) |
| Cc1cc(C)c(NC(=O)c2sc3nc4c(cc3c2N)CCCCCC4)c(C)c1 | -20.2% (active) |
| CC(=O)O[C@H]1CC[C@@]2(C)C(=CC[C@@H]3[C@@H]2CC[C@]2(C)C(Cl)=C(c4nc5ccc(Cl)cn5c4NC(C)(C)C)C[C@@H]32)C1 | 91.9% (inactive) |
| COc1ccc(OC)c(/C=C/c2nc(SCc3ccccc3)n(-c3ccc(Cl)cc3)n2)c1 | 1.31% (active) |
| CC1=CN2C(=NC3=C(CCCC/C3=C\c3ccccc3)C2c2ccccc2)S1 (stereo unspecified) | 102% (inactive) |
| Cc1cc(=O)n(C(=S)Nc2ccc(Cl)cc2)c2cc(O)ccc12 | 111% (inactive) |
| CCOc1ccc(/C=C/C(=O)c2cccc(OCCCOc3cccc(C(=O)/C=C/c4ccc(OCC)cc4)c3)c2)cc1 | 56% (inactive) |
| CCOC(=O)c1sc(-c2ccc(OS(=O)(=O)c3ccccc3[N+](=O)[O-])c(C=O)c2)nc1C | 73.3% (inactive) |
| O=C(CSc1nnc(-c2ccccc2)o1)Nc1ccc(C(=O)/C=C/c2ccccc2)cc1 | 71% (inactive) |
| CN1CCN(/C=C2\CC(C(=O)NCc3ccc(Cl)cc3Cl)NC2=O)CC1 (stereo unspecified) | 103% (inactive) |
| O=C(/C=C/C12c3ccccc3C(c3ccccc31)C1C(=O)NC(=O)C12)c1ccc(Cl)cc1 (stereo unspecified) | -6.98% (active) |
